# Source: the supplement of paper PMC8728848
# About 410 targets per protein were measured; listed, in parts, are those with the strongest signals and a random draw of the rest.
# B1: CCL1 (Coprinopsis cinerea) (protein)
# chain: MDTQAKPPAGRYVIYNRVLSPNGEKLALTYPGYQREALTLTPLHHSANQIWILNNWDATTSSLTPETARNTQVGWGSGNVPIVLPPGNYVWTLASSAGGYIIQDGGKTVYWNAGEAVANTKVSIGGDNGLQARWIFERV
# How the values were obtained:
# Assay in all cases: glycan array binding signal (z-score within array); higher = stronger binding
# Conditions in all cases: glycan notation: IUPAC condensed, linker removed
# [1] = biological target: Fuc(a1-2)Gal(b1-3)GlcNAc6S
# Procedure, shortened: (§1)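 The Consortium for Functional Glycomics database supplied 3228 glycan arrays, of which those lacking an available protein sequence were dropped. The binding signal, a within-array Z-score, was averaged across arrays of the same protein sequence and across linkers. Negative scores can be read as non-binding.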
# [2] = biological target: Fuc(a1-2)Gal(b1-3)[Fuc(a1-4)]GlcNAc(b1-2)Man(a1-3)[Fuc(a1-2)Gal(b1-3)[Fuc(a1-4)]GlcNAc(b1-2)Man(a1-6)]Man(b1-4)GlcNAc(b1-4)GlcNAc
# Procedure, shortened: as §1
# [3] = biological target: Fuc(a1-2)Gal(b1-3)[Fuc(a1-4)]GlcNAc(b1-2)Man(a1-6)[Fuc(a1-2)Gal(b1-3)[Fuc(a1-4)]GlcNAc(b1-2)Man(a1-3)]Man(b1-4)GlcNAc(b1-4)[Fuc(a1-6)]GlcNAc
# Procedure, shortened: as §1
# [4] = biological target: Fuc(a1-2)Gal(b1-3)[Fuc(a1-4)]GlcNAc(b1-3)[Gal(b1-4)GlcNAc(b1-6)]Gal(b1-4)Glc
# Procedure, shortened: as §1
# [5] = biological target: Fuc(a1-2)Gal(b1-4)Glc
# Procedure, shortened: as §1
# [6] = biological target: Fuc(a1-2)Gal(b1-4)GlcNAc(b1-3)[Fuc(a1-2)Gal(b1-4)GlcNAc(b1-6)]GalNAc
# Procedure, shortened: as §1
# [7] = biological target: Fuc(a1-2)Gal(b1-4)[Fuc(a1-3)]GlcNAc(b1-3)[Neu5Ac(a2-6)Gal(b1-4)GlcNAc(b1-6)]Gal(b1-4)Glc
# Procedure, shortened: as §1
# [8] = biological target: Fuc(a1-2)Gal6S(b1-4)Glc6S
# Procedure, shortened: as §1
# [9] = biological target: Fuc(a1-2)[Gal(a1-3)]Gal(b1-3)GlcNAc(b1-2)Man(a1-3)[Fuc(a1-2)[Gal(a1-3)]Gal(b1-3)GlcNAc(b1-2)Man(a1-6)]Man(b1-4)GlcNAc(b1-4)GlcNAc
# Procedure, shortened: as §1
# [10] = biological target: Fuc(a1-2)[Gal(a1-3)]Gal(b1-4)[Fuc(a1-3)]GlcNAc
# Procedure, shortened: as §1
# [11] = biological target: Fuc(a1-2)[GalNAc(a1-3)]Gal(b1-4)GlcNAc(b1-3)Gal(b1-4)GlcNAc
# Procedure, shortened: as §1
# [12] = biological target: Fuc(a1-3)[Gal(b1-4)]GlcNAc(b1-2)Man(a1-3)[Fuc(a1-3)[Gal(b1-4)]GlcNAc(b1-2)Man(a1-6)]Man(b1-4)GlcNAc(b1-4)GlcNAc
# Procedure, shortened: as §1
# [13] = biological target: Fuc(a1-3)[Gal(b1-4)]GlcNAc(b1-3)Gal(b1-3)[Fuc(a1-4)]GlcNAc
# Procedure, shortened: as §1
# [14] = biological target: Fuc(a1-3)[Gal(b1-4)]GlcNAc(b1-4)Gal(b1-4)[Fuc(a1-3)]GlcNAc(b1-4)Gal(b1-4)[Fuc(a1-3)]GlcNAc
# Procedure, shortened: as §1
# [15] = biological target: Fuc(a1-3)[GalNAc(b1-4)]GlcNAc
# Procedure, shortened: as §1
# [16] = biological target: Fuc(a1-3)[GalNAc(b1-4)]GlcNAc6S
# Procedure, shortened: as §1
# [17] = biological target: Fuc(a1-3)[GalNAc3S(b1-4)]GlcNAc
# Procedure, shortened: as §1
# [18] = biological target: Gal(a1-3)Gal(b1-3)[Fuc(a1-4)]GlcNAc(b1-2)Man(a1-3)[Gal(a1-3)Gal(b1-3)[Fuc(a1-4)]GlcNAc(b1-2)Man(a1-6)]Man(b1-4)GlcNAc(b1-4)GlcNAc
# Procedure, shortened: as §1
# [19] = biological target: Gal(a1-4)GlcNAc
# Procedure, shortened: as §1
# [20] = biological target: Gal(b1-3)Gal
# Procedure, shortened: as §1
# [21] = biological target: Gal(b1-3)Gal(b1-4)GlcNAc
# Procedure, shortened: as §1
# [22] = biological target: Gal(b1-3)GalNAc
# Procedure, shortened: as §1
# [23] = biological target: Gal(b1-3)GlcNAc(b1-2)Man(a1-3)[Gal(b1-3)GlcNAc(b1-2)Man(a1-6)]Man(b1-4)GlcNAc(b1-4)GlcNAc
# Procedure, shortened: as §1
# [24] = biological target: Gal(b1-3)GlcNAc(b1-3)Gal(b1-4)[Fuc(a1-3)]GlcNAc(b1-6)[Gal(b1-3)GlcNAc(b1-3)]Gal(b1-4)Glc
# Procedure, shortened: as §1
# [25] = biological target: Gal(b1-4)GlcNAc(b1-2)Man(a1-3)[GlcNAc(b1-2)Man(a1-6)]Man(b1-4)GlcNAc(b1-4)GlcNAc
# Procedure, shortened: as §1
# [26] = biological target: Gal(b1-4)GlcNAc(b1-2)Man(a1-6)Man(b1-4)GlcNAc(b1-4)GlcNAc
# Procedure, shortened: as §1
# [27] = biological target: Gal(b1-4)GlcNAc(b1-2)[Gal(b1-4)GlcNAc(b1-6)]Man(a1-6)[Gal(b1-4)GlcNAc(b1-2)Man(a1-3)]Man(b1-4)GlcNAc(b1-4)GlcNAc
# Procedure, shortened: as §1
# [28] = biological target: Gal(b1-4)GlcNAc(b1-6)GalNAc
# Procedure, shortened: as §1
# [29] = biological target: Gal3S(b1-3)[Fuc(a1-4)]GlcNAc
# Procedure, shortened: as §1
# [30] = biological target: Gal3S(b1-4)GlcNAc
# Procedure, shortened: as §1
# [31] = biological target: Gal6S(b1-3)GlcNAc
# Procedure, shortened: as §1
# [32] = biological target: GalNAc(b1-4)GlcNAc
# Procedure, shortened: as §1
# [33] = biological target: Glc(b1-4)Glc
# Procedure, shortened: as §1
# [34] = biological target: Glc(b1-6)Glc
# Procedure, shortened: as §1
# [35] = biological target: Man(a1-2)Man(a1-3)[Man(a1-2)Man(a1-6)]Man
# Procedure, shortened: as §1
# [36] = biological target: Man(a1-2)Man(a1-6)[Man(a1-3)]Man(a1-6)[Man(a1-2)Man(a1-2)Man(a1-3)]Man(b1-4)GlcNAc(b1-4)GlcNAc
# Procedure, shortened: as §1
# [37] = biological target: Neu5Ac(a2-3)Gal(b1-3)GalNAc(b1-4)[Neu5Ac(a2-3)]Gal(b1-4)Glc
# Procedure, shortened: as §1
# [38] = biological target: Neu5Ac(a2-3)Gal(b1-3)GlcNAc
# Procedure, shortened: as §1
# [39] = biological target: Neu5Ac(a2-3)Gal(b1-3)[Neu5Ac(a2-6)]GalNAc
# Procedure, shortened: as §1
# [40] = biological target: Neu5Ac(a2-3)Gal(b1-4)GlcNAc(b1-3)Gal(b1-4)[Fuc(a1-3)]GlcNAc
# Procedure, shortened: as §1
# [41] = biological target: Neu5Ac(a2-3)Gal(b1-4)[Fuc(a1-3)]GlcNAc(b1-3)Gal
# Procedure, shortened: as §1
# [42] = biological target: Neu5Ac(a2-3)Gal(b1-4)[Fuc(a1-3)]GlcNAc(b1-3)Gal(b1-4)[Fuc(a1-3)]GlcNAc(b1-3)Gal(b1-4)[Fuc(a1-3)]GlcNAc
# Procedure, shortened: as §1
# [43] = biological target: Neu5Ac(a2-3)Gal6S(b1-4)[Fuc(a1-3)]GlcNAc
# Procedure, shortened: as §1
# [44] = biological target: Neu5Ac(a2-3)[Neu5Ac(a2-6)]GalNAc
# Procedure, shortened: as §1
# [45] = biological target: Neu5Ac(a2-8)Neu5Ac(a2-3)[GalNAc(b1-4)]Gal(b1-4)Glc
# Procedure, shortened: as §1
binder,measurement,setting,value
B1,glycan array binding signal (z-score),[1],-0.097
same,glycan array binding signal (z-score),[2],-0.006
same,glycan array binding signal (z-score),[3],-0.148
same,glycan array binding signal (z-score),[4],-0.144
same,glycan array binding signal (z-score),[5],-0.127
same,glycan array binding signal (z-score),[6],-0.025
same,glycan array binding signal (z-score),[7],-0.142
same,glycan array binding signal (z-score),[8],-0.033
same,glycan array binding signal (z-score),[9],-0.131
same,glycan array binding signal (z-score),[10],-0.138
same,glycan array binding signal (z-score),[11],-0.161
same,glycan array binding signal (z-score),[12],0.237
same,glycan array binding signal (z-score),[13],1.7
same,glycan array binding signal (z-score),[14],1.68
same,glycan array binding signal (z-score),[15],8.48
same,glycan array binding signal (z-score),[16],13.6
same,glycan array binding signal (z-score),[17],7.46
same,glycan array binding signal (z-score),[18],-0.081
same,glycan array binding signal (z-score),[19],-0.164
same,glycan array binding signal (z-score),[20],-0.15
same,glycan array binding signal (z-score),[21],-0.151
same,glycan array binding signal (z-score),[22],-0.163
same,glycan array binding signal (z-score),[23],-0.119
same,glycan array binding signal (z-score),[24],0.276
same,glycan array binding signal (z-score),[25],-0.106
same,glycan array binding signal (z-score),[26],-0.133
same,glycan array binding signal (z-score),[27],-0.131
same,glycan array binding signal (z-score),[28],-0.142
same,glycan array binding signal (z-score),[29],-0.116
same,glycan array binding signal (z-score),[30],-0.123
same,glycan array binding signal (z-score),[31],-0.152
same,glycan array binding signal (z-score),[32],-0.159
same,glycan array binding signal (z-score),[33],-0.115
same,glycan array binding signal (z-score),[34],-0.128
same,glycan array binding signal (z-score),[35],-0.124
same,glycan array binding signal (z-score),[36],-0.138
same,glycan array binding signal (z-score),[37],-0.132
same,glycan array binding signal (z-score),[38],-0.117
same,glycan array binding signal (z-score),[39],1.63
same,glycan array binding signal (z-score),[40],-0.148
same,glycan array binding signal (z-score),[41],3.29
same,glycan array binding signal (z-score),[42],1.58
same,glycan array binding signal (z-score),[43],1.5
same,glycan array binding signal (z-score),[44],-0.149
same,glycan array binding signal (z-score),[45],-0.127
